VP16 counter – counter-screen for ROR gamma inhibitors: Gal4-VP16 reporter | Drosophila S2 Gal4-VP16 UAS-luciferase, luminescence, 20 h | Potency, µM (doses to about 53.6 µM), for inactives: at the top dose activity, negative = inhibition, usual class: inhibitors | 3.5% of 310,000 active;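 note: Gal4-VP16 expression switched on by copper sulfate through the metallothionein promoter; % is set by controls: 0 for no effect and ±100 for the full control effect; nearly all actives have a fitted effect of over 50% in size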
SW480 rerep – DNA re-replication induction in SW480 cells | SW480 DNA re-replication, Hoechst DNA content imaging, 48 h | Potency, µM (titrated, usually from 46.1 µM), for the others: at the top dose re-replication activation, most hits filed as activators | 1.8% of 340,000 active; note: % of control where 0% means no effect; nearly all actives have a fitted effect of over 55% in size
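Compounds, transferred as 23 nL by pin tool, were incubated with cells for 48 hr; DNA content per nucleus was then quantified by Hoechst staining and fluorescence plate imaging.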
MCF10A rereplic – DNA re-replication induction in MCF 10a cells; 2.9% of 350,000 active; MCF 10A DNA re-replication, Hoechst nuclear intensity, 48 h; Potency, µM (series often up to 46.1 µM), for inactives: at the highest dose activity, positive = re-replication, actives largely listed as activators; AID 624296; note: % of control where 0% means no effect; nearly all actives have a fitted effect of over 50% in size
RORg inh – blocks mouse ROR gamma transcriptional activity | P51450 | Potency, µM (highest dose often 53.6 µM), inactives show at the highest dose activity change, negative = inhibition, actives largely listed as inhibitors | Drosophila S2 Gal4-RORgamma UAS-luciferase reporter, 20 h | 5.4% of 310,000 active; note: % is set by controls: 0 for no effect and ±100 for the full control effect; nearly all actives have a fitted effect of over 60% in size
Target sequence (P51450 whole entry, looked up, the tested form may be a part): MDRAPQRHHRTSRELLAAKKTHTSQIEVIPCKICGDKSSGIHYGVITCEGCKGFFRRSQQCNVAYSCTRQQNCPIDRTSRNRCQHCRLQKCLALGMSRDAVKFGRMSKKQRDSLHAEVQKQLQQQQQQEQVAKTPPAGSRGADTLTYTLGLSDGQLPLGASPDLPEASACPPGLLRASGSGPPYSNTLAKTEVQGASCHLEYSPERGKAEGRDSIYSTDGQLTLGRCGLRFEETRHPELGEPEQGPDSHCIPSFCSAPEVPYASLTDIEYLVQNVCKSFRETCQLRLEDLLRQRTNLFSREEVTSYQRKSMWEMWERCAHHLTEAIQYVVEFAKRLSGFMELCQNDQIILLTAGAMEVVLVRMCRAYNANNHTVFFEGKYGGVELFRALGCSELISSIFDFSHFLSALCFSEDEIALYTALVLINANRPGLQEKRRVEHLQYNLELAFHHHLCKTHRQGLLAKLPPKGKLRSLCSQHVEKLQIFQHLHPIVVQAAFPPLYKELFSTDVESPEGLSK
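Compounds are pin-transferred onto Drosophila Schneider cells expressing a copper-inducible Gal4–ROR gamma transactivation domain fusion. After 1 hr, copper sulfate is added to 700 uM final; luciferase is read 20 hr later.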
ELG1 DNA repair – inhibitors of ELG1-dependent DNA repair in HEK293T cells | HEK293T ELG1-luciferase reporter, luminescence, 16 h; DNA damage induced by 5-fluorouridine | Potency, µM (doses to about 46.1 µM), for the others: top-dose activity change, negative = inhibition, usual class: inhibitors | 2.3% of 330,000 active; note: % is set by controls: 0 for no effect and ±100 for the full control effect; nearly all actives have a fitted effect of over 55% in size
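HEK293T cells expressing luciferase-tagged ELG1 (2,000/well) received 5-Fluorouridine plus compound or DMSO for 16 hr at 37 °C. Luciferase was read by ONE-Glo luminescence after 30 min at room temperature.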
* hit, by the source's call; u = inconclusive; x = not tested or not shown; [ ] = remark or other dose. Sampled rows, rich in hits. Any-hit rate of the full collection: about 10%. Calls come from the whole dose curve; as a rule, active = well fitted curve in the direction sought with a large enough effect; inconclusive = small, poorly fitted or top-dose-only effect, or another doubt; inactive = no such curve, though single readings can be large; an effect the other way counts as inactive or inconclusive. Potency is the fitted concentration of half-maximal effect.

SMILES	VP16 counter	SW480 rerep	MCF10A rereplic	RORg inh	ELG1 DNA repair
Cc1ccc(C)c(C2NC(=O)c3ccccc3N2)c1 (stereo unspecified)	6.9%	7.31µM*	2.31µM*	-1.7%	-11.5%
Cc1nc2c(C)c(C)c(C)c(C)c2nc1C	-12.9%	68.2%	u	4.1%	10.1%
COc1ccc(C(=O)Nc2ccc(NC(=O)c3cccs3)cc2)cc1Cl	-2.2%	-30.8%	-15.6%	-7.0%	u
CCCCC(=O)NC(=S)Nc1cccc(NC(=O)c2ccco2)c1	15.8µM*	-3.0%	1.9%	u	u
CN(C)C(=S)NC(=S)Nc1ccc2ccccc2c1	x	17.5%	u	x	x
Cc1csc(NC(=O)C(NS(=O)(=O)c2ccc(Br)s2)c2ccccc2)n1 (stereo unspecified)	u	-6.7%	11.4%	12.6µM*	25.9%
CCCC(C)NC(=O)c1cccc(Oc2ccccc2)c1 (stereo unspecified)	-15.1%	-5.4%	22.6%	35.5µM*	-18.4%
C(=N\Nc1nc2ccccc2[nH]1)/c1ccc2c(c1)OCO2	u	-1.2%	9.5%	12.6µM*	u
Cc1ccc2nc(-c3cccnc3)c(Nc3ccccc3C)n2c1	1.7%	-0.2%	1.3%	-6.3%	-32.1%
COc1ccc([C@@H]2CC(=O)c3c(O)cc(O[C@@H]4O[C@H](CO)[C@@H](O)[C@H](O)[C@H]4O[C@@H]4O[C@@H](C)[C@H](O)[C@@H](O)[C@H]4O)cc3O2)cc1	1.2%	x	x	3.2%	x
O=C(NCc1ccco1)c1ccc(CS(=O)Cc2ccc(Cl)cc2)o1 (stereo unspecified)	13.3%	11.8%	1.0%	25.1%	6.5%
Cc1ccc(Nc2nc3ccccc3nc2Nc2c(C)n(C)n(-c3ccccc3)c2=O)cc1	-1.8%	-4.2%	1.84µM*	2.5%	-16.4%
O=C(CCC(=O)N1CCOCC1)NCCc1ccc(Cl)cc1Cl	-11.7%	0.0%	-0.6%	6.31µM*	-3.2%
Cc1ccc(S(=O)(=O)NCCN=Cc2ccc(N(C)C)cc2)cc1	-6.0%	2.1%	-1.9%	9.5%	1.1%
Cc1ccc(C(=O)NNC(=O)CCCN2C(=O)/C(=C/c3ccccc3Cl)SC2=S)cc1	3.16µM*	-161.7%	22.0%	2.82µM*	-7.2%
Cc1nn(-c2ccccc2)cc1C(c1c(N)[nH]c(=S)[nH]c1=O)c1c(N)[nH]c(=S)[nH]c1=O	6.8%	-2.0%	4.6%	-7.5%	17.8%
S=C(NCc1ccccc1)NC1CCCc2ccccc21 (stereo unspecified)	11.2µM*	-1.5%	0.2%	2.51µM*	u
NC(=O)c1ccsc1NC(=O)COC(=O)c1ccc(Cl)c(N)c1	x	-10.1%	1.3%	x	11.6µM*
COc1cccc2cc(C(C)N(CCCN3CCOCC3)C(=S)Nc3cc(C)ccc3C)oc12 (stereo unspecified)	5.6%[10 µM]	-2.3%	6.1%	11.2µM*	2.8%
C/C(=N\NC(=O)C(=O)Nc1c(C)n(C)n(-c2ccccc2)c1=O)c1ccncc1	3.7%	-14.8%	1.9%	0.3%	u
S=C(NCc1ccco1)NC1CCCc2ccccc21 (stereo unspecified)	12.6µM*	-20.6%	5.9%	4.47µM*	-16.6%
COc1cc2c(cc1OC)CN(C(=S)NC(=O)c1ccccc1)CC2	3.16µM*	0.9%	1.2%	5.62µM*	u
N#Cc1c2ccc(OCC(=O)NCc3ccco3)cc2n2ccccc12	4.8%	u	2.3%	-2.8%	-3.4%
O=C(COC(=O)C1CC1)NCCc1ccc(Cl)cc1	x	3.66µM*	0.7%	x	19.7%
COc1c(C)cccc1C(=O)Nc1ccc(OCC(=O)N2CCOCC2)cc1C	u	2.0%	u	1.78µM*	18.3%
SMILES	VP16 counter	SW480 rerep	MCF10A rereplic	RORg inh	ELG1 DNA repair
O=C(CC1C(=O)NCCN1Cc1cccc(Oc2ccccc2)c1)NCCc1cnccn1 (stereo unspecified)	-5.2%	3.26µM*	3.6%	0.3%	21.4%
CC(C)n1nnnc1SCC(=O)c1c(N)n(C2CC2)c(=O)[nH]c1=O	x	-12.2%	1.7%	x	11.4%
C=CCOC(=O)C1=C[C@@H](C2CCCCC2)C[C@@H](OCc2ccc(CO)cc2)O1	3.0%	u	21.5%	0.1%	-7.1%
C=CC[C@@H](CC(=O)OC(C)(C)C)C(=O)OC[C@H]1CCCN1C(=O)[C@@H](CC=C)CC(=O)N[C@H](CO)Cc1ccccc1	x	u	15.5%	x	16.4µM*
Cc1ccc(-c2cn(-c3ccc(OC(F)F)cc3)c3[n+]2CCCCC3)cc1	-19.7%	-1.1%	5.1%	37.1%	9.2µM*
CCN(CC)c1nc(-c2cccc(OC)c2O)nc2ccccc12	-3.5%	-5.5%[9.22 µM]	7.8%	5.0%	u
COc1cccc(/C=N/n2c(COc3ccccc3)n[nH]c2=S)c1OC	u	-9.5%	-11.9%	20µM*	-0.5%
Cc1ccc2nc(NCC(N)=O)nc(-c3ccccc3)c2c1	-3.9%	18.4µM*	u	12.3%	0.0%
CCOc1ccccc1C(=O)N/N=C/c1coc2ccc(Cl)cc2c1=O	1.4%	14.6µM*	14.6µM*	-23.0%	7.9%
CCOC(=O)CCSc1nc(-c2ccc3c(c2)OCO3)cc(C(F)(F)F)c1C#N	-3.1%	-4.7%	4.6%	-42.5%	6.1%
C[C@@H]1O[C@H](O[C@@H]2[C@H](C)O[C@H](O[C@@H]3[C@H](C)O[C@H](O[C@H]4CC[C@]5(C)[C@@H](CC[C@@H]6[C@H]5C[C@@H](O)[C@]5(C)[C@@H](C7=CC(=O)OC7)CC[C@]65O)C4)C[C@@H]3O)C[C@@H]2O)C[C@H](O)[C@@H]1O	6.9%[17 µM]	x	x	3.98µM*	x
c1ccc(-c2cn3nc4c(nc3n2)CCCC4)cc1	u	u	u	5.01µM*	u
C#CCCCO/N=C1/C[C@@H](O)[C@@H](O)[C@@H]2[C@@H]3C(=O)N(C4CCCCC4)C(=O)[C@H]3CC[C@@H]12	5.0%[10 µM]	x	x	14.0%[10 µM]	x
O=S(=O)(c1ccc(NC(=S)NN=Cc2ccccc2O)cc1)N1CCCCC1	x	u	14.9%	x	x
Cc1nc(SCC(=O)c2cc3ccccc3oc2=O)c(C#N)c(-c2ccccc2)c1C(=O)Nc1ccccc1	u	7.31µM*	u	-32.6%	u
Cc1cccc(NCC(=O)N/N=C/c2cccc(Br)c2)c1	-10.3%	-2.0%	25.6%	-1.9%	-7.8%
COc1ccccc1NC(=O)c1cc2cc(Br)ccc2cc1O	8.91µM*	-3.2%	u	u	-16.8%
C=CCc1cccc(/C=N/NC(=O)CCCNc2ccc(C)cc2)c1O	2µM*	u	u	1µM*	u
CCC(=O)Nc1ccc(C(=O)Cn2ncc(Cl)c(Cl)c2=O)cc1	-11.4%	u	3.66µM*	-39.2%	u
O=C(Nc1nc2ccccc2n1CCN1CCOCC1)c1ccccc1	3.55µM*	-0.9%	0.1%	2.82µM*	u
CNC(=O)c1cc2c(=O)n3cccc(C)c3nc2n(C(C)C)c1=N	1.5%	u	3.66µM*	-39.9%	-13.3%
S=C(NCCc1ccccn1)Nc1cccc(Cl)c1	7.94µM*	5.9%	19.3%	5.01µM*	9.1%
Cc1ccc2nc(/C=C/c3cccc(F)c3)ccc2c1	-18.3%	3.3%	u	10µM*	u
COc1ccccc1-n1c(SCC(=O)Nc2cc(C)on2)nc2c([nH]c3ccccc32)c1=O	7.4%	-14.0%	u	-0.2%	-28.1%
